Inconclusive results are not listed. Activity calls are given as the source filed them. The calls were made as follows: active = hit-call score of the fitted dose curve at least 0.9, where 1 is the maximum; inconclusive = response in the unintended direction; inactive = score below 0.9.

The experiment addresses human Dual Specificity Styrosine-Phosphorylation-Regulated Kinase 1A (DYRK1a), DYRK1A (gene 1859) (UniProt Q13627). Nature of the experiment: NVS_ENZ_hDYRK1a: NovaScreen (NVS) Enzymatic Assay for human Dual Specificity Styrosine-Phosphorylation-Regulated Kinase 1A (DYRK1a). Here is the method: NVS_ENZ_hDYRK1a is a biochemical, single-readout assay that uses extracted gene-proteins in a cell-free assay. Measurements were taken 1 hour after chemical dosing in a 96-well plate.NVS_ENZ_hDYRK1a is one of one assay component(s) measured or calculated from the NVS_ENZ_hDYRK1a assay. It is designed to make measurements of enzyme activity, a form of enzyme reporter, as detected with fluorescence intensity signals by Fluorescence and electrophoretic mobility shift technology.Data from the assay component NVS_ENZ_hDYRK1a was analyzed into 1 assay endpoint. This assay endpoint, NVS_ENZ_hDYRK1a, was analyzed in the positive analysis fitting direction relative to DMSO as the negative control and baseline of activity. Using a type of enzyme reporter, loss-of-signal activity can be used to understand changes in the enzymatic activity as they relate to the gene DYRK1A. Furthermore, this assay endpoint can be referred to as a primary readout, because this assay has produced multiple assay endpoints where this one serves a enzymatic activity function. To generalize the intended target to other relatable targets, this assay endpoint is annotated to the kinase intended target family, where the subfamily is dual-specific kinase.
Binding assays used specific radioligands (tritiated, iodinated) with non-radioactive competitive displacement ligands in agonist or antagonist protocols (as indicated) and various reference compounds and inhibitors to titrate specific binding to receptors and transporters. Most enzyme assays (CYPs, kinases, phosphatases, proteases, HDACs) used recombinant protein and specific substrates (fluorescence mostly, some colorimetric and radioactive) and inhibitors, followed by a biochemical separation of substrate and product. All assays for the biochemical HTS were initially run in duplicate at a single concentration (10 uM for CYP450 assays and 25 uM for all others). […] Each assay was run with positive and negative controls, and concurrent controls on every plate. The follow-up (secondary) screen tested active chemical-pairs in concentration series, as well as a few additional assays not tested in the primary screen, some selected negative inactives, and several cases re-run in the concentration series for confirmatory purposes.
Usually AC50 stands for the midpoint of the concentration-response curve, whichever way the signal moves. For the compound `CN(C)[C@@H]1C(=O)C(C(N)=O)=C(O)[C@@]2(O)C(=O)C3=C(O)c4c(O)cccc4[C@@](C)(O)[C@H]3[C@H](O)[C@@H]12`, the AC50 is 16.7 µM (active).
Turning to `CNC(=O)ON=C(SC)C(=O)N(C)C`, the result was inactive.
Still for that read-out and setting: to `COP(N)(=O)SC` (stereo not drawn) belongs “inactive”.
Take `Nc1c(Cl)cc([N+](=O)[O-])cc1Cl`: the AC50 is 14.7 µM (active).
Regarding `CCN(CC)C(=O)SCc1ccc(Cl)cc1`, the outcome was inactive.
On the same count and under the same terms, to `CCCCOC(=O)c1ccccc1C(=O)OCCCC` belongs “inactive”; to `O=C(Nc1ccccc1)Nc1cnns1`, “inactive”; to `N#Cc1c(Cl)c(Cl)c(Cl)c(C#N)c1Cl`, “inactive”.
As to `CC1=NNC(=O)N(/N=C/c2cccnc2)C1`, the AC50 was 13.5 µM (active).
With `O=C(O)c1nc(Cl)ccc1Cl`, the outcome was inactive.
Regarding `COc1cc(OC)nc(NC(=O)NS(=O)(=O)c2cc(NC=O)ccc2C(=O)N(C)C)n1`, the compound was classed as inactive.
For the compound `O=C(Nc1ccccc1)Nc1ccnc(Cl)c1`, the AC50 is 25 µM (active).
As for `N#Cc1c[nH]cc1-c1cccc2c1OC(F)(F)O2`, the compound was called inactive.

The values above are taken from PubChem BioAssay AID2283234 (EPA ToxCast).
